Compound activity deposited in PubChem BioAssay by Broad Institute.
miR-122 inh: miR-122 suppressors via Renilla sensor increase, primary screen, cell-based, Huh7 psiCHECK-miR122, Renilla luciferase, single point. 48 h. activation, % at 12.5 µM. hit rate 0.14% among 340,000. AID 623901, 2012;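 active = mean activation of 30% or more, with every replicate also reaching 30%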;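 also: 0% = median of neutral control wells and 100% = median of positive control wells; higher luciferase signal means stronger suppression of miR-122 activity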
* = called active by the depositor. Many of the other results were omitted from the sample, so hits are more common in it than they were.

SMILES	miR-122 inh
C[C@H](O)C#Cc1ccc2c(c1)O[C@@H](CN(C)C)[C@H](C)CN([C@@H](C)CO)S2(=O)=O	0
CC(=O)c1cccc(S(=O)(=O)NCC2CCCCC2)c1	51*
CN1C(=O)c2cc(NC(=O)Cc3ccccc3)ccc2OC[C@@H]2O[C@H](CC(=O)NCC3CC3)CC[C@@H]21	-233
Cc1nn(Cc2ccccc2Cl)c2sc(C(=O)OC3CCCC3=O)cc12 (stereo not drawn)	36*
COC(=O)C[C@H]1CC[C@@H]2[C@@H](COc3ccc(NC(=O)c4cnccn4)cc3C(=O)N2C)O1	37*
CCCC(=O)Nc1ccc2c(c1)C(=O)N(C)[C@H]1CC[C@@H](CC(=O)NCC(F)(F)F)O[C@H]1CO2	-143
CCCC(O)C#Cc1cnc2c(c1)C(=O)N([C@H](C)CO)C[C@H](C)[C@H](CN(C)C(=O)Nc1ccc(F)cc1)O2 (stereo partly drawn)	3
C[C@H]1CN([C@@H](C)CO)C(=O)c2cc(C#CCc3ccccc3)cnc2O[C@H]1CN(C)Cc1cccc(C(=O)O)c1	1
CC(C)C(=O)Nc1ccc2c(c1)C(=O)N(C)[C@H]1CC[C@@H](CC(=O)NCC3CC3)O[C@@H]1CO2	-92
Cc1ccc(S(=O)(=O)N(C)C[C@@H]2Oc3cc(-c4cccc(F)c4)ccc3S(=O)(=O)N([C@H](C)CO)C[C@@H]2C)cc1	3
CNC[C@H]1Oc2cc(C#CC(C)C)ccc2S(=O)(=O)N([C@@H](C)CO)C[C@@H]1C	-7
CC(=O)Nc1ccc(S(=O)(=O)Nc2cccc(-c3nc4ccccc4o3)c2)cc1	-138
C[C@@H]1CN([C@@H](C)CO)C(=O)c2cc(-c3cccc(F)c3)cnc2O[C@H]1CN(C)CC1CCCC1	10
C[C@@H]1CN([C@H](C)CO)C(=O)c2cc(/C=C/c3ccccc3)cnc2O[C@@H]1CN(C)C(=O)C1CCOCC1	-1
C[C@@H]1CN([C@@H](C)CO)S(=O)(=O)c2ccc(-c3cncnc3)cc2O[C@@H]1CN(C)C(=O)Cc1cccnc1	-10
C[C@H]1CN([C@@H](C)CO)C(=O)c2cc(C3=CCCCC3)cnc2O[C@H]1CN(C)C(=O)c1ccc(F)cc1	2
CC(=O)Nc1ccc2c(c1)C(=O)N(C)[C@H]1CC[C@@H](CC(=O)NCc3ccc(Cl)cc3)O[C@H]1CO2	-130
C[C@H](CO)N1C[C@H](C)[C@H](CN(C)C(=O)Nc2ccc3c(c2)OCO3)Oc2ncc(-c3ccc(F)cc3)cc2C1=O	-24
C[C@H](CO)N1C[C@H](C)[C@@H](CN(C)CC2CCOCC2)Oc2ncc(-c3cncnc3)cc2C1=O	4
CN(C)CCNc1nc2sc3c(c2c(=O)n1CCc1ccccc1)CCCCC3	32*
C[C@@H]1CN([C@H](C)CO)C(=O)c2cc(/C=C/c3ccccc3)cnc2O[C@@H]1CN(C)C(=O)c1cccnc1	4
C[C@H]1CN([C@@H](C)CO)S(=O)(=O)c2ccc(C#Cc3ccccc3)cc2O[C@@H]1CN(C)C(=O)Nc1ccccc1	-29
CCC(=O)Nc1ccc2c(c1)OC[C@H](C)N(C(=O)CN1CCOCC1)C[C@H](C)[C@H](OC)CN(C)C2=O	4
COc1cccc(C#Cc2ccc3c(c2)O[C@H](CN(C)C(C)=O)[C@@H](C)CN([C@@H](C)CO)S3(=O)=O)c1	-29
CC(C)CC#Cc1cnc2c(c1)C(=O)N([C@H](C)CO)C[C@H](C)[C@@H](CN(C)C(=O)Nc1ccccc1F)O2	3
SMILES	miR-122 inh
CCC(=O)N(C)C[C@H]1Oc2ncc(C#Cc3cccnc3)cc2C(=O)N([C@H](C)CO)C[C@@H]1C	0
CO[C@@H]1CN(C)C(=O)c2cc(NC(=O)C3CCOCC3)ccc2OC[C@@H](C)N(C)C[C@H]1C	-1
C[C@H]1CN([C@@H](C)CO)S(=O)(=O)c2ccc(-c3cncnc3)cc2O[C@H]1CN(C)Cc1ccccc1	-5
c1ccc(CCNc2nnnn2-c2ccccc2)cc1	46*
CCOc1ccc(-c2cc(N)n(S(=O)(=O)c3ccc(OC)c(OC)c3)n2)cc1	-92
CO[C@H]1CN(C)C(=O)c2ccc(NC(=O)Nc3ccc(F)cc3)cc2OC[C@@H](C)NC[C@@H]1C	2
COc1ccccc1C(=O)Nc1ccc2c(c1)C(=O)N(C)[C@H]1CC[C@H](CC(=O)NCc3ccc(Cl)c(Cl)c3)O[C@H]1CO2	-308
Cc1ccc(-c2cnc3c(c2)C(=O)N([C@H](C)CO)C[C@H](C)[C@@H](CN(C)C(=O)c2ccncc2)O3)cc1	-8
CCCNC(=O)N(C)C[C@@H]1Oc2ncc(C#C[C@@H](C)O)cc2C(=O)N([C@H](C)CO)C[C@H]1C	3
Cc1cccc(NS(=O)(=O)c2cccc(C(=O)N3CCCCCCC3)c2)c1	-163
C[C@H]1CN([C@@H](C)CO)C(=O)c2cc(C3=CCCCC3)cnc2O[C@H]1CN(C)CC1CCOCC1	-5
COC(=O)c1nn(-c2ccccc2)c(Sc2ccc(Cl)cc2)c1/C=N/O	36*
COc1ccc(C#Cc2cnc3c(c2)C(=O)N([C@H](C)CO)C[C@H](C)[C@H](CN(C)C(=O)NC2CCCCC2)O3)cc1OC	11
C[C@H](CO)N1C[C@H](C)[C@@H](CN(C)Cc2ccc(C(F)(F)F)cc2)Oc2c(NC(=O)c3cnccn3)cccc2C1=O	-114
CCC(=O)Nc1ccc2c(c1)OC[C@H](C)N(C(=O)c1ccccn1)C[C@H](C)[C@@H](OC)CN(C)C2=O	-1
CN1C(=O)c2cc(NC(=O)Nc3ccccc3F)ccc2OC[C@@H]2O[C@@H](CC(=O)NCc3ccc(-c4ccccc4)cc3)CC[C@H]21	48*
C[C@@H]1CN([C@@H](C)CO)S(=O)(=O)c2ccc(/C=C/c3ccccc3)cc2O[C@@H]1CN(C)C(=O)NC1CCCCC1	41*
CCCNC(=O)N1C[C@H]2[C@@H](c3ccccc31)[C@@H](CO)N2Cc1ccc(F)cc1	-92
C[C@@H]1CN([C@@H](C)CO)S(=O)(=O)c2ccc(C#C[C@@H](C)O)cc2O[C@H]1CN(C)Cc1ccc(-c2ccccc2)cc1	41*
C[C@H](CO)N1C[C@H](C)[C@H](CN(C)C(=O)Nc2ccc3c(c2)OCO3)Oc2ncc(-c3ccccc3)cc2C1=O	1
C[C@@H]1CN([C@H](C)CO)S(=O)(=O)c2ccc(Br)cc2O[C@@H]1CN(C)C(=O)CC1CC1	-18
CN1C(=O)c2cc(NC(=O)c3cccc(F)c3)ccc2OC[C@@H]2O[C@@H](CC(=O)NC3CCC3)CC[C@H]21	70*
CCC(=O)Nc1ccc2c(c1)C(=O)N(C)C[C@H](OC)[C@H](C)CN(C(C)=O)[C@H](C)CO2	2
CO[C@H]1CN(C)C(=O)c2cc(NC(=O)c3nc4ccccc4s3)ccc2OC[C@H](C)N(Cc2ccncc2)C[C@H]1C	-10
C/C=C/c1cnc2c(c1)C(=O)N([C@H](C)CO)C[C@H](C)[C@H](CN(C)CC1CCOCC1)O2	-4
C/C=C/c1cnc2c(c1)C(=O)N([C@@H](C)CO)C[C@H](C)[C@@H](CN(C)C(=O)Nc1ccccc1F)O2	-3
CO[C@@H]1CN(C)C(=O)c2cc(NC(=O)c3nc4ccccc4s3)ccc2OC[C@@H](C)N(Cc2ccncc2)C[C@@H]1C	1
